Measurements published in PubChem BioAssay (Tox21).
The source made the active and inactive calls. A call without a number means that no potency is given here. Calls follow the shape of the full dose curve.

Experiment: qHTS assay to identify small molecule agonists of the sonic hedgehog signaling (Shh) pathway (AID 1259368); also: nearly all actives have a fitted effect of over 15% in size;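 as to activity change: NIH/3T3-derived 3T3Gli1-Luc cells carrying a stable Gli1-driven firefly luciferase reporter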
Conditions: NIH/3T3 Gli1-Luc reporter, luciferase, 24 h; series mostly up to 92.4 µM
Source text: National Center for Advancing Translational Sciences [NCATS]
NIH Chemical Genomics Center [NCGC]
U.S. Environmental Protection Agency [EPA]
National Institutes of Environmental Health Sciences [NIEHS]
National Toxicology Program [NTP]
The sonic hedgehog (Shh) pathway is essential for normal embryonic development. Dysregulation of the Shh pathway can cause severe developmental defects in organs. Therefore chemicals that interfere with the pathway are potential developmental toxicants. A cell line designated 3T3Gli1-Luc (DMB/OARSA/CFSAN/FDA, Laurel, MD), a NIH/3T3 derived clone containing stably integrated Gli1-Luc reporter is used to detect chemical interference of the Shh pathway, by changes in the expression of the firefly Luc gene under the control of the Gli1 transcriptional response element. This cell line was used to screen Tox21 libraries for identifying and prioritizing the potential developmental toxicants that interfere Shh pathway.
3T3 Gli1-Luc cells were dispensed at 2,000 per well in 5uL of culture medium into white solid bottom 1536-well plates (Greiner Bio-One, Monroe, NC) using a Multidrop Combi (Thermo Scientific, Waltham, MA) dispenser. The assay plates were incubated at 37 C and 5% CO2 for 4hr, and then 23nL of compounds dissolved in DMSO and positive control were transferred using a Pintool station (Wako, San Diego, CA). The assay plates were incubated at 37C and 5% CO2 for 24hr. For luciferase read, 4uL of Amplite Luciferase reporter gene assay reagent (AAT Bioquest, Inc. Sunnyvale, CA) was added to each well of the assay plates using Flying Reagent Dispenser (FRD, Aurora Discovery, San Diego, CA) and incubated at room temperature for 30min. The luminescence signal was measured using a ViewLux plate reader (Perkin Elmer, Shelton, CT).
Potency is read from the fitted curve at half-maximal effect.

Compound | Potency | activity change
O=C(c1ccccc1)c1ccc(Cl)cc1 | inactive | 
[Cl][Dy]([Cl])[Cl] | inactive | 
CCOC(=O)[C@H](O)[C@@H](O)C(=O)OCC | inactive | 
Cn1c(=O)[nH]c2ncn(C)c2c1=O | inactive | 
Nc1cc([N+](=O)[O-])cc(Cl)c1O | inactive | 
COc1cc2ncnc(Nc3cccc(Cl)c3)c2cc1OC |  | -3.79% [at 18.9 µM, active compounds read high] (inactive)
CC(c1cc(C(C)(C)C)cc(C(C)(C)C)c1O)c1cc(C(C)(C)C)cc(C(C)(C)C)c1O | inactive | 
[Cl][Eu]([Cl])[Cl] | inactive | 
C1=CCCC1 | inactive | 
O=S(=O)(c1ccc(OCc2ccccc2)cc1)c1ccccc1O | inactive | 
CC1(C)[C@H](C(=O)OCc2cccc(Oc3ccccc3)c2)[C@@H]1C=C(Cl)Cl | inactive | 
CCc1cccc(C)c1N(C(=O)C(=O)O)C(C)COC (stereo not given) | inactive | 
CCCCCCCCCCCC(=O)Cl | inactive | 
O=C1OC(=O)c2cc(-c3ccc4c(c3)C(=O)OC4=O)ccc21 | inactive | 
Clc1ccc2c(Cl)ccnc2c1 | inactive | 
COc1c(Br)cc(Br)c(C)c1Br | inactive | 
O=C1OC2(c3ccccc31)c1ccc(O)c(Br)c1Oc1c2ccc(O)c1Br | inactive | 
O=C1Cc2ccccc2C1 | inactive | 
c1ccc2c(c1)-c1ccc3ccc4cccc5cc-2c1c3c45 | inactive | 
CCN(CC)c1ccc(C=O)cc1 | inactive | 

Compound | Potency | activity change
O=[N+]([O-])c1ccc(O)c2ncccc12 | inactive | 
Cc1ccc2nc(-c3ccc(N)cc3)sc2c1S(=O)(=O)O | 1.9 µM (active) | 
O=C1OCc2ccccc21 | inactive | 
Cc1cc(Br)ccc1NC(=O)CCl | inactive | 
CCCCCN=C(N)N/N=C/c1c[nH]c2ccc(OC)cc12 | inactive | 
C/C=C/C(=O)OCC(C)C | inactive | 
CCCC(=O)c1cc(O)c(O)cc1O | inactive | 
COc1ccc2ccccc2c1 | inactive | 
CCCCCCCCOC(=O)c1cc(O)c(O)c(O)c1 | inactive | 
O=C(CCN1CCC(c2ccccc2)C1)c1ccc2c(c1)OCCO2 (stereo not given) | inactive | 
C[C@H]1O[C@@H](O[C@H]2CC[C@@]3(C)[C@H](CC[C@@H]4[C@@H]3C[C@@H](O)[C@]3(C)[C@@H](C5=CC(=O)OC5)CC[C@]43O)C2)C[C@H](O)[C@@H]1O[C@H]1C[C@H](O)[C@H](O[C@H]2C[C@H](O)[C@H](O[C@@H]3O[C@H](CO)[C@@H](O)[C@H](O)[C@H]3O)[C@@H](C)O2)[C@@H](C)O1 | inactive | 
CCN(CC)c1ccc2c(c1)Oc1cc(N(CC)CC)ccc1C21OC(=O)c2ccccc21 | inactive | 
CC(C=O)c1ccccc1 (stereo not given) | inactive | 
CC(=O)[C@]1(O)Cc2c(O)c3c(c(O)c2[C@@H](O[C@H]2C[C@H](N)[C@H](O)[C@H](C)O2)C1)C(=O)c1ccccc1C3=O | inactive | 
CCOC(=O)OC(=O)OCC | inactive | 
c1ccc(-c2ccccc2-c2ccccc2)cc1 | inactive | 
Nc1c(Br)cc([N+](=O)[O-])cc1Br | inactive | 
c1ccc2occc2c1 | inactive | 
O=C1CCC(=O)N1 | inactive | 
CCc1cccc(C)c1N(C(=O)CS(=O)(=O)O)C(C)COC (stereo not given) | inactive | 
